Screening results (PubChem)
In the library only some 5.8% were active in any assay of this set; here they are far more common.
SW480 rereplic – A quantitative high throughput screen for small molecules that induce DNA re-replication in SW480 colon adenocarcinoma cells; hit rate 1.8% among 340,000; SW480 DNA re-replication, Hoechst DNA content imaging, 48 h; AID 624297, 2012; Potency, µM (top dose mostly 46.1 µM), without a hit: top-dose re-replication activation, usual class: activators; further: % of control where 0% means no effect; nearly all actives have a fitted effect of over 55% in size
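DNA re-replication was detected as more nuclei of elevated Hoechst intensity after 48 hr exposure to compound (23 nL pinned per well of 250 cells).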
KB-3-1 tox – qHTS assay for MDR1-selective chemotherapeutics: Primary screen using the parental adenocarcinoma cell KB-3-1 | KB-3-1 viability, CellTiter-Glo ATP luminescence, 72 h | Potency, µM (doses to about 46.1 µM), most hits filed as cytotoxic | hit rate 1.4% among 400,000; further: on the % scale 0 is the no-effect control and ±100 the full control effect; nearly all actives have a fitted effect of over 60% in size
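Screening of KB-3-1 cells (DMEM, 10% FBS, phenol-red free) ran from lowest to highest compound concentration; after 72 h at 37 °C viability was read luminescently and curves fitted.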
MCF10A rerep – A quantitative high throughput screen for small molecules that induce DNA re-replication in MCF 10a normal breast cells | hit rate 2.9% among 350,000 | Potency, µM (doses to about 46.1 µM), for the others: at the top dose activity, positive = re-replication, hits mostly activators | MCF 10A DNA re-replication, Hoechst nuclear intensity, 48 h; further: % of control where 0% means no effect; nearly all actives have a fitted effect of over 50% in size
KB-V1 MDR tox – qHTS assay for MDR1-selective chemotherapeutics: Primary screen using the drug-selected MDR subline cells KB-V1 | KB-V1 MDR cells viability, CellTiter-Glo, 72 h | Potency, µM (titrated, usually from 46.1 µM), usual class: cytotoxic | hit rate 3.4% among 400,000 | AID 1347076, 2019; further: on the % scale 0 is the no-effect control and ±100 the full control effect; nearly all actives have a fitted effect of over 60% in size
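KB-V1 cells (P-gp-expressing MDR subline of KB-3-1) in phenol-red-free DMEM with 10% FBS were exposed to library compounds over a concentration series for 72 h at 37 degrees C. Viability read by CellTiter-Glo luminescence; concentration-effect curves fitted after normalization.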
PINK1 modulator – A Quantitative High throughput Screen to Identify Chemical Modulators of PINK1 Expression; Potency, µM (titrated, usually from 76.6 µM), without a hit: at the top dose activation (PINK1 increase), most hits filed as activators; hit rate 0.2% among 410,000; PINK1 immunofluorescence, high-content cytometry, 24 h; active means well fitted activation curve with a large enough effect; inconclusive means small, poorly fitted or top-dose-only effect; cell line not stated here; further: % of control where 0% means no effect; nearly all actives have a fitted effect of over 65% in size
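Readout is PINK1 immunofluorescence, quantified alongside mitochondrial, cell and nuclear markers by laser-scanning microplate cytometry. Cells from a stable line were exposed to compound titrations (5 concentrations) for 24 hours, with CCCP controls.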
12-LOX inh – Primary qHTS assay for inhibitors of human arachidonate 12S-lipoxygenase (ALOX12): Round 2; Polyunsaturated fatty acid lipoxygenase ALOX12 (Homo sapiens), P18054; purified 12hLO, xylenol orange hydroperoxide absorbance; Potency, µM (series often up to 108 µM), without a hit: at the highest dose activity change, negative = inhibition, actives largely listed as inhibitors; hit rate 1.1% among 580,000; further: on the % scale 0 is the no-effect control and ±100 the full control effect
Target sequence (P18054 whole entry, looked up): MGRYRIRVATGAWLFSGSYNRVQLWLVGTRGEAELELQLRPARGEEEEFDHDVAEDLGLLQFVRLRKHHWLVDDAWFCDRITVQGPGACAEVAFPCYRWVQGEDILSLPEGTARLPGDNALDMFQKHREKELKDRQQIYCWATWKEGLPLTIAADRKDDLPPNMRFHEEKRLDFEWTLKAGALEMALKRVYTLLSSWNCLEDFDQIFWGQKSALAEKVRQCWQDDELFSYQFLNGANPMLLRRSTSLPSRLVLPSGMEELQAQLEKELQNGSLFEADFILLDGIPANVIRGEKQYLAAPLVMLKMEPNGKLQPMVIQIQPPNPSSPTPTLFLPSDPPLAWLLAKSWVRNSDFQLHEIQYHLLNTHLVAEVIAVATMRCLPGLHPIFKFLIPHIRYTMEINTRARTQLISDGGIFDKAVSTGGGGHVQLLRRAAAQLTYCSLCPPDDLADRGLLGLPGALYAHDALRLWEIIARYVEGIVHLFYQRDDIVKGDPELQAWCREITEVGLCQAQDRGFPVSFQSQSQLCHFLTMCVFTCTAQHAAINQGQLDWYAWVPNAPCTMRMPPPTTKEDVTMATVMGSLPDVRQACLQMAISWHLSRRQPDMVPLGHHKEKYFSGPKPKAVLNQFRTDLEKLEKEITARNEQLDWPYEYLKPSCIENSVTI
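Hydroperoxide product was detected by ferrous iron/xylenol orange as the 573 to 405 nm absorbance ratio. Arachidonic acid at 40 uM (final) was turned over for 30 min at room temperature by 150 nM human 12hLO, pH 7.0 Hepes buffer, after 15 min compound preincubation.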
* = called active by the depositor; i = inactive; ? = inconclusive; nt = not tested or not shown; [ ] = another dose, or the depositor's remark. Unless noted, the call rests on the fitted dose curve; in most records, active means well fitted curve in the direction sought with a large enough effect; inconclusive means small, poorly fitted or top-dose-only effect, or another doubt; inactive means no such curve, though single readings can be large; an effect the other way counts as inactive or inconclusive. Potency means the concentration at half of the fitted maximal effect.

SMILES	SW480 rereplic	KB-3-1 tox	MCF10A rerep	KB-V1 MDR tox	PINK1 modulator	12-LOX inh
COc1ccc(S(=O)(=O)N2CCCCC2)cc1NC(=O)Cc1sc(C)nc1-c1ccc(F)cc1	4%	i	7%	?	3%	-16%
COc1ccc(-c2cc(C#N)nc(Oc3ccc(Cl)cc3)n2)cc1	21%	i	13%	i	13%	-19%
Fc1cccc(Cl)c1CNc1ccc(N2CCCC2)cc1	?	i	-1%	i	10%	32µM*
O=C(NC1CC1)c1cccc(NC(=O)c2cn(-c3ccccc3)nc2-c2cccnc2)c1	nt	nt	nt	nt	nt	-8%
CCOc1cc2c3c(c1)C(C)=CC(C)(C)N3C(=O)C2=O	?	21µM*	?	?	2%	-15%
O=C(Cc1ccc(F)cc1)Nc1ccccc1C(F)(F)F	nt	nt	nt	nt	nt	-55%
COc1ccc(Cl)cc1C(=O)N1CCC2(CC1)CC(=O)c1ccccc1O2	-2%	i	1%	?	3%	?
Cc1cc(N2CCOCC2)ccc1/C=C\[N+](=O)[O-]	5.8µM*	i	18µM*	?	3%	?
C[C@@H]1CC=C[C@H]2[C@H]1C(=O)N(Cc1ccccc1)[C@H]2c1ccc(-c2ccoc2)cc1F	3%	i	18µM*	i	-2%	?
O=c1n(-c2ccccc2)c(=O)n2n1CCCC2	16µM*	i	?	i	1%[38.3 µM]	7%
CC(C)(C)c1ccc(C(=O)N2CCN(Cc3ccccc3)CC2)cc1	-6%	i	5%	i	6%	54%
COc1cc(CCC(=O)Nc2cnc3ccccc3c2)cc(OC)c1OC	-21%	i	5%	i	0%	0%
CCNC(=O)C(C)NC(=O)CCc1ncc(-c2ccc(CC(C)C)cc2)o1 (configuration not stated)	nt	nt	nt	nt	nt	4%
C=C1C(=O)O[C@@H]2[C@H]3O[C@]3(C)CC/C=C(\C)CC[C@@H]12	-13%	i	4.1µM*	i	3%	3%
O=C(COC(=O)c1ccc2[nH]c3c(c2c1)CCCC3)Nc1ccccc1	?	i	23µM*	?	0%	?
COc1cc(OC)c(S(=O)(=O)Nc2ccccc2N2CCCCC2)cc1NC(C)=O	0%	i	-12%	i	0%	0%
CNc1nccc(N2CCC(CC(=O)NC3CCN(Cc4ccccc4)CC3)CC2)n1	nt	nt	nt	nt	nt	41%
Cc1cc(C)nc(NC(=NCCc2c[nH]c3ccccc23)NC(=O)Nc2ccc(Cl)cc2)n1	19%	i	28%	8.2µM*	8%	-4%
COc1cccc(-c2nnc3sc(NC(=O)C(C)C)nn23)c1	nt	nt	nt	nt	nt	5%
CCCn1c(NCCN(CC)CC)nc2c1c(=O)[nH]c(=O)n2C	nt	nt	nt	nt	nt	-9%
O=C([C@@H]1C[C@H](F)CN1S(=O)(=O)Cc1ccccc1Cl)N1CCc2ccccc2C1	nt	nt	nt	nt	nt	33%
O=C(/C=C/c1ccc([N+](=O)[O-])cc1)c1ccccc(=O)c1O	5.8µM*	?	2.9µM*	1µM*	-6%	?
Cc1cc(C)c2nc(Nc3nc(C(C)C)cc(=O)[nH]3)nc(C)c2c1	nt	nt	nt	nt	nt	-43%
CCOc1ccc(S(=O)(=O)NCC(c2ccc3c(c2)OCO3)N2CCN(C)CC2)cc1 (configuration not stated)	6.5µM*	i	9%	i	0%	?
COc1ccc(CCNC(=O)Cc2c(C)c3ccc(OC)c(OC)c3oc2=O)cc1	nt	nt	nt	nt	nt	-10%
SMILES	SW480 rereplic	KB-3-1 tox	MCF10A rerep	KB-V1 MDR tox	PINK1 modulator	12-LOX inh
Cc1ccc2c(c1)C(=O)C(=O)N2CC1COc2ccccc2O1 (configuration not stated)	23µM*	?	?	21µM*	-1%	-8%
COc1ccc([C@H]2[C@H](C(=O)OC(C)(C)C)N3N=Cc4ccccc4C3C23C(=O)c2ccccc2C3=O)c(OC)c1 (some centres not stated)	?	?	7%	?	3%	-9%
CCOc1ccccc1OCCCC(=O)Nc1ccc2c(C)cc(=O)oc2c1	nt	nt	nt	nt	nt	-10%
CC(NC(=O)c1cccnc1)C(=O)O (configuration not stated)	1µM*	i	-9%	i	1%	1%
COc1ccc2c(c1)[C@H]1[C@H](CO2)[C@H](c2ccccc2)[C@]2(C)C(=O)Nc3ccccc3C(=O)N12	?	?	29µM*	?	3%	-14%
Cc1ccnc(N2CCCC(C(=O)Nc3ccc(C)c(C)c3)C2)n1 (configuration not stated)	-7%	i	16µM*	i	4%	-20%
CN(Nc1cccc(Cl)c1)c1cccc(Cl)c1	?	i	?	i	7%	32µM*
N#CCCn1cc(/C=N/NC(N)=S)c(-c2ccccc2)n1	?	i	?	i	0%	25µM*
COCCn1c(C)cc(C(=O)COC(=O)c2[nH]c(C)c(C(C)=O)c2C)c1C	-10%	?	0%	4.1µM*	2%	17%
CCOP(=O)(OCC)c1nc(/C=C/c2ccccc2)oc1NCc1ccccc1	21µM*	?	?	?	-1%	-46%
Cc1cc(NC(=O)CCS(=O)(=O)c2nc(-c3ccccc3)cc(C(F)(F)F)n2)no1	?	?	5.2µM*	i	1%	0%
CCCn1c(SCC(=O)Nc2nnc(-c3ccccc3)s2)nnc1-c1ccccn1	0%	i	18µM*	i	0%	?
COc1ccc2oc(=O)c(S(=O)(=O)N3CCC(C)CC3)cc2c1	nt	nt	nt	nt	nt	-3%
O=C(c1ccc(CNS(=O)(=O)c2ccccc2)cc1)N1CCN(Cc2ccccc2)CC1	21%	18µM*	28%	4.6µM*	0%[38.3 µM]	10%
Cc1cnc2ccc3ccccc3c2c1C	nt	5.2µM*	nt	i	nt	nt
COc1ccc(-c2cc(C(=O)OC(C)C)c3ccccc3n2)cc1	nt	nt	nt	nt	nt	-14%
Cc1ccc2c(CN3CCN(C(=O)c4ccc(C)c(F)c4)CC3)cc(=O)oc2c1	nt	nt	nt	nt	nt	-4%
CCS(=O)c1ccccc1C(=O)NCc1ccc(C)cc1 (configuration not stated)	nt	nt	nt	nt	nt	18µM*
CCn1c(CN2CCCCC2)nc2cc(NC(=O)c3ccc([N+](=O)[O-])cc3)ccc21	nt	i	nt	6.5µM*	4%	-6%
COc1ccc(-c2coc3c(C(=O)NCC(C)C)cccc23)c(C)c1	nt	?	nt	15µM*	-1%	-16%
